# PLK1 PBD block – PLK1 (human) polo-box domain binding inhibition | actives 2.8% (n = 360,000) | AID 720504 | Potency, µM, inactives show max response, negative = inhibition, usual class: inhibitors | Plk1 PBD binding of FITC phosphopeptide, fluorescence polarization | P53350; further: potency means the concentration at half of the fitted maximal effect; series mostly up to about 57 µM; on the % scale 0 is the no-effect control and ±100 the full control effect; nearly all actives have a fitted effect of over 65% in size
# JMJD2A Tudor – inhibitors of human JMJD2A Tudor domain. AID 504339. Potency, µM (doses to about 114 µM), for inactives: at the top dose activity change, negative = inhibition, hits mostly inhibitors. actives 4.4% (n = 390,000). AlphaScreen JMJD2A-Tudor / H3K4me3 peptide binding. O75164; further: potency means the concentration at half of the fitted maximal effect; on the % scale 0 is the no-effect control and ±100 the full control effect; nearly all actives have a fitted effect of over 50% in size
# Target sequence (O75164 whole entry, looked up, the tested form may be a part): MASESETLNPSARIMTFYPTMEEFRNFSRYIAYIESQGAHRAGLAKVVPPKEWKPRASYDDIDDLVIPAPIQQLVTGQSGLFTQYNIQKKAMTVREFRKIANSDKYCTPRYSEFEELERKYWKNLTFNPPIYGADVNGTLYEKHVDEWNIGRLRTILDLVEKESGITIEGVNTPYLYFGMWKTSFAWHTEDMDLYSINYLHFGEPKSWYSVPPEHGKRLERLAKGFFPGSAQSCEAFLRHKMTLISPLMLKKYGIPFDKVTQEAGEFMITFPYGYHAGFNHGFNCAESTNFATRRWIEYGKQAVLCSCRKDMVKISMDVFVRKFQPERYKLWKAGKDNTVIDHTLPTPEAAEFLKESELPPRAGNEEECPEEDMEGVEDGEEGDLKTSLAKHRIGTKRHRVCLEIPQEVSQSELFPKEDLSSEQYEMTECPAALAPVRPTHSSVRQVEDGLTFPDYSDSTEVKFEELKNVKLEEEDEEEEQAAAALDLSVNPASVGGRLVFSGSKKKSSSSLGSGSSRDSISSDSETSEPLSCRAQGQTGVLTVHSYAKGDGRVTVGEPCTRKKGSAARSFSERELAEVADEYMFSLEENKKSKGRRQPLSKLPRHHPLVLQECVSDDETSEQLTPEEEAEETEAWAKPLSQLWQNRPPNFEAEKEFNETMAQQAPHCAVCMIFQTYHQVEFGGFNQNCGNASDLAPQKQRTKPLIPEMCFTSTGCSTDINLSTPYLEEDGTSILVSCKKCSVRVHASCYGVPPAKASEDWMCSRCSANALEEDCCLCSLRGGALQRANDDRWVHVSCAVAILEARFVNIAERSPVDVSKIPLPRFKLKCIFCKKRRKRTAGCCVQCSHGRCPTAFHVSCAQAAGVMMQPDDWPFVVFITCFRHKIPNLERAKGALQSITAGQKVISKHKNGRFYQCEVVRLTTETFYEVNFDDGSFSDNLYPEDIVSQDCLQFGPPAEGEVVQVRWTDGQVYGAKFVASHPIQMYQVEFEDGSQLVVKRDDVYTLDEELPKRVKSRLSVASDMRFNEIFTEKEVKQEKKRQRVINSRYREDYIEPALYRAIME
# HP1b binding inh – blocks HP1-beta chromodomain binding to methylated histone tails; P83916; AlphaScreen HP1-beta / biotin-H3K9me3 peptide binding; Potency, µM (titrated, usually from 114 µM), for inactives: at the highest dose activity change, negative = inhibition, usual class: inhibitors; actives 0.56% (n = 390,000); AID 540317; further: potency means the concentration at half of the fitted maximal effect; nearly all actives have a fitted effect of over 70% in size
#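 Compound inhibition of the preformed complex between 50 nM HP1-beta and 50 nM biotinylated H3K9me3 peptide was read by AlphaScreen. Buffer was PBS pH 7.4 with 0.01% Tween-20. Incubations ran 30 min at room temperature, with 10 ug/mL donor/acceptor beads.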
# PI5P4K alpha inh – PI5P4K alpha (human) kinase inhibition | PI5P4Kalpha enzyme, ADP-Glo luminescence, 60 min; active compounds read low | max response, % | actives 1.2% (n = 330,000) | AID 652105; active means max response of -50% or lower; inconclusive means between -30% and -50%; inactive means -30% or higher; further: value at the top dose of about 77 µM; on the % scale 0 is the no-effect control and ±100 the full control effect
#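 ADP-Glo luminescence end-point read after a 60 min room-temperature kinase reaction of PI5P4Kalpha plus substrate, initiated with ATP at 5 microM final. Buffer: 0.038 M HEPES pH 7.4, EGTA, 0.1% CHAPS, 5% DMSO.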
# BAZ2B inh – inhibitors of human BAZ2B bromodomain; actives 4.4% (n = 360,000); Q9UIF8; AlphaScreen BAZ2B-H3K14Ac peptide displacement; Potency, µM (top dose mostly 114 µM), without a hit: at the highest dose activity change, negative = inhibition, usual class: inhibitors; further: potency means the concentration at half of the fitted maximal effect; on the % scale 0 is the no-effect control and ±100 the full control effect; nearly all actives have a fitted effect of over 60% in size
#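 BAZ2B (50 nM) with biotin-H3(5-23)K14Ac peptide (50 nM) in PBS pH 7.4, 0.01% Tween-20, preformed 30 min, then compound 30 min at room temperature; top concentration 110uM. AlphaScreen streptavidin donor/nickel chelate acceptor beads (10 ug/mL final), 20 min dark, signal read.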
# GCN5L2 inh – blocks human GCN5L2 histone acetyltransferase | Q92830 | GCN5L2 HAT assay, ThioGlo1 CoA-SH fluorescence | Potency, µM (top dose mostly 58.9 µM), without a hit: top-dose activity change, negative = inhibition, actives largely listed as inhibitors | actives 0.21% (n = 390,000) | AID 504327; further: potency means the concentration at half of the fitted maximal effect; on the % scale 0 is the no-effect control and ±100 the full control effect
#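 Compounds, pin-transferred from DMSO stocks, meet 20nM GCN5L2 for 15 min before the reaction begins with H3(1-25) peptide (75uM) and acetyl-CoA (70uM). Thiol-reactive ThioGlo1 reports CoA release over 20 min at room temperature.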
# * = called active by the depositor; ? = inconclusive; / = no result shown; [ ] = another dose, or the depositor's remark. In the library only some 7% were active in any assay of this set; here they are far more common. Unless noted, the call rests on the fitted dose curve; in most records, active means well fitted curve in the direction sought with a large enough effect; inconclusive means small, poorly fitted or top-dose-only effect, or another doubt; inactive means no such curve, though single readings can be large; an effect the other way counts as inactive or inconclusive.
SMILES,PLK1 PBD block,JMJD2A Tudor,HP1b binding inh,PI5P4K alpha inh,BAZ2B inh,GCN5L2 inh
Cc1cccc(N(C)S(=O)(=O)c2c(C)[nH]c(C)c2C(=O)N2CCCC2)c1,23.8µM*,?,-0.8%,-16.7,-27.9%,-0.1%
CCCCN(C(=O)CCn1c(=O)oc2ccccc21)c1ccccc1,-10.6%,-5.4%,46.1%,0.5,-0.3%,?
COc1cc(/C=C2\C(=N)N3N=C(C)SC3=NC2=O)cc(OC)c1OCCOc1ccccc1C,?,-26.9%,-6.5%,-16.1,-8.7%,?
CCCCC1(C)OC(=O)C(=Cc2ccc(SC)cc2)C(=O)O1 (centres undefined),2.38µM*,2.4%,29.2%,9.5,-3.5%,-8.8%
Nn1c(SCC(=O)Nc2ccc3c(c2)OCCO3)nnc(CCC(=O)O)c1=O,3.36µM*,20µM*,5.0%,?,-2.2%,-2.9%
COc1ccc(C(O)CNc2ccc(C)cc2)cc1 (centres undefined),2.6%,-26.2%,-0.4%,-0.8,?,0.8%
CCOC(=O)c1c(N)sc(C(N)=O)c1C,?,5.3%,?,-4.3,-4.5%,-3.8%
O=C1OC(c2ccc(Cl)cc2)/C(=C(/O)c2ccccc2)C1=O (centres undefined),-15.6%,31.6µM*,-1.7%,3.6,?,-0.4%
COc1cc(CNC(C)c2ccccc2)cc(Br)c1OCc1ccccc1 (centres undefined),-5.9%,80.0%,118.8%,15.0,44.8%,0.9%
COc1cc(Cl)c(C)cc1NC(=O)c1ccccc1-n1cnnn1,-6.9%,-22.8%,0.8%,0.9,/,-8.2%
c1ccc(-n2nnnc2SCc2cccc(CSc3nnnn3-c3ccccc3)n2)cc1,5.4%,-2.2%,29.4%,2.0,-6.2%,-2.0%
CC(C)=CC(=O)O[C@@H]1Cc2cc3ccc(=O)oc3cc2OC1(C)C,-3.6%,-9.8%,35.6%,-1.6,-5.4%,-1.9%
O=C1c2ccc(Oc3cccc([N+](=O)[O-])c3)cc2C(=O)N1c1ccccn1,10.6µM*,?,-4.0%,-10.9,-16.3%,-4.5%
O=C(NCCc1ccc(Cl)cc1)C1(c2cccs2)CCOCC1,/,3.6%,21.4%,/,1.3%,-1.2%
CC1(OC(=O)CCc2ccccc2)C(=O)C=C2C=C(c3ccc(C#N)cc3)N(c3ccccc3)C=C2C1=O (centres undefined),-27.6%,?,-15.0%,?,?,0.5%
Cc1cc(NC(=O)CSc2nc(N)c(NC(=O)c3ccco3)c(=O)[nH]2)no1,29.9µM*,?,-1.2%,-3.6,-12.1%,17.3%
Cc1ccc(C(=O)CCC(=O)Nc2ncccc2C)cc1,-13.5%,-27.0%,16.1%,-26.0,-38.0%,-8.0%
COC(CNC(=O)c1ccc(N2CCc3ccccc32)c([N+](=O)[O-])c1)OC,0.0%,?,?,-0.3,39.8µM*,-9.3%
Cc1ccc(N=Cc2cc3c(cc2[N+](=O)[O-])OCO3)cc1[N+](=O)[O-],?,?,-3.1%,-64.5*,/,/
CCn1ncc(NC(=S)Nc2ccc(OC)c(OC)c2)c1C(N)=O,-25.0%,?,-0.2%,1.5,79.4µM*,1.3%
O=[N+]([O-])c1cccnc1Oc1cc(Cl)c(Cl)cc1Cl,16.8µM*,/,/,12.8,/,/
CCSc1nnc(-c2sc3nnc(-c4ccccc4)c(-c4ccccc4)c3c2N)o1,15µM*,59.1%,177.1%,-2.8,53.5%,-11.1%
Cc1ccc(N(C(C)C(=O)Nc2ccccc2C(=O)N2CCOCC2)S(C)(=O)=O)cc1C (centres undefined),-4.9%,-6.0%,12.1%,-4.3,9.7%,1.9%
O=c1oc2ccc(Cl)cc2nc1/C=C(\O)c1cccs1,53.3%,?,-0.9%,-5.2,50.1µM*,-2.6%
CCC(C)Sc1oc(-c2ccco2)nc1S(=O)(=O)c1ccc(Cl)cc1 (centres undefined),/,9.2%,41.8%,/,-0.5%,-14.6%
COC(=O)C[C@@H]1CC[C@H](NC(=O)c2ccccc2)[C@@H](CO)O1,-9.7%,/,/,-0.9,/,/
Cc1cccc(N2CCN(C(=O)CCC(=O)N3CC(C)Oc4ccc(C)cc43)CC2C)c1 (centres undefined),-7.2%,?,-10.3%,5.9,?,-13.0%
C=CCn1c(-c2cccc(Cl)c2)n[nH]c1=S,-11.0%,10µM*,6.4%,-13.3,5.5%,-8.1%

# Source: PubChem
